Assay results from PubChem BioAssay.
Activity calls are given as the source filed them.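 Rule for the calls, unless noted: active = compound raises GLP1 secretion from the human gut endocrine cells, with no numeric limit stated; inactive = the rest.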

Legend:
[1] = stimulators of nuclear beta-catenin in C2C12, primary screen, imaging, WNT3A-conditioned medium, mouse C2C12, NPC library (AID 1117326; in the data active = nuclear beta-catenin stimulation mostly above about 4.2%, no sharp cut-off; inactive = mostly below about 10%; note: reference of the scale not given here); settings: stronger effect = higher value
[2] = stimulators of insulin release from INS-1E, primary screen, cell-based, 5 mM glucose, NPC library (AID 1117329;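 active = compound raises insulin release from rat beta cells at 5 mM glucose, no numeric limit stated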; note: reference of the scale not given here); settings: rat INS-1E insulin secretion, at 10 µM, stronger effect = higher value
[3] = growth inhibition of GSK3B-pretreated HCT116 cells – cell-based, CellTiter-Glo, 0.2 to 20 µM (AID 1117336;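 active = compounds lowering colon cancer cell viability after pretreatment blocking the GSK3B kinase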); settings: HCT116 viability after GSK3B inhibitor, at 20 µM, stronger effect = higher value
[4] = inhibition of endothelial tube formation, primary screen, imaging, VEGF stimulated, CD31 staining, tube area, NPC library (AID 1117340;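 active = compound that reduces growth-factor-driven endothelial tube area in a mixed cell culture, no cutoff stated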); settings: VEGF-stimulated ADSC/ECFC co-culture, at 10 µM, stronger effect = higher value
[5] = glucagon-like peptide 1 release enhancers, primary assay, NCI-H716 cell line, NPC library (AID 1117341); settings: NCI-H716 cells, at 10 µM, stronger effect = higher value; note: reference of the scale not given here
[6] = HCT116 colon cancer cell growth inhibition, primary screen, CellTiter-Glo luminescence, NPC library (AID 1117342;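 active = compounds that lower survival of HCT116 colon cancer cells in the luminescence readout, no numeric limit stated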); settings: at 20 µM (top of the series)
[7] = CellTiter-Glo luminescent readout of SW480 viability loss, NPC library primary (AID 1117343;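 active = compounds that lower viability of the colon cancer cells in the luminescence readout, with no numeric limit stated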); settings: CellTiter-Glo luminescence; at 20 µM (top of the series)
[8] = decreased DLD-1 cellular survival, CellTiter-Glo luminescent readout, NPC compound collection, primary HTS (AID 1117346;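 active = compounds that lower survival of DLD-1 colon cancer cells in the luminescence readout, no cutoff given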); settings: DLD-1 viability, CellTiter-Glo luminescence; at 20 µM (top of the series)

c1ccc2sc(SSc3nc4ccccc4s3)nc2c1
active: GLP1 secretion stimulation [5] 22.3%
0.3%: nuclear beta-catenin stimulation ([1]; stimulation, at 2 µM)
inactive: nuclear beta-catenin stimulation ([1]; at 10 µM) 2.2% | insulin secretion stimulation [2] -0.6% | viability decrease [3] -0.8% | tube area decrease [4] -4.4% | inhibition of viability [6] -5.7% | viability decrease (inhibition) [7] -1% | viability decrease (inhibition) [8] -20.5%

O=C(OCc1ccccc1)c1ccc(O)cc1
inactive: nuclear beta-catenin stimulation ([1]; at 10 µM) 4.1% | insulin secretion stimulation [2] 0.1% | viability decrease [3] -24.5% | tube area decrease [4] -8.2% | GLP1 secretion stimulation [5] 0.1% | inhibition of viability [6] 16.1% | viability decrease (inhibition) [7] 12.9% | viability decrease (inhibition) [8] 14.4%
-0.1%: nuclear beta-catenin stimulation ([1]; stimulation, at 2 µM)

O=C(CS)Nc1ccccc1
-0.2%: nuclear beta-catenin stimulation ([1]; stimulation, at 2 µM)
inactive: nuclear beta-catenin stimulation ([1]; at 10 µM) 0.5% | insulin secretion stimulation [2] 6.4% | viability decrease [3] -38.2% | tube area decrease [4] 4.3% | GLP1 secretion stimulation [5] -2.3% | inhibition of viability [6] -19.3% | viability decrease (inhibition) [7] -2.4% | viability decrease (inhibition) [8] -12.9%

Cc1ccccc1N1CCN(CCc2nnc3n2CCCC3)CC1
inactive: nuclear beta-catenin stimulation ([1]; at 10 µM) -0.3% | insulin secretion stimulation [2] 0.9% | viability decrease [3] 25.8% | tube area decrease [4] -13.2% | GLP1 secretion stimulation [5] 0.9% | inhibition of viability [6] 6.7% | viability decrease (inhibition) [7] 4.9% | viability decrease (inhibition) [8] 7.3%
0%: nuclear beta-catenin stimulation ([1]; stimulation, at 2 µM)

Fc1ccc(C(c2ccc(F)cc2)N2CCNCC2)cc1
inactive: nuclear beta-catenin stimulation ([1]; at 10 µM) -0.2% | insulin secretion stimulation [2] 16.6% | viability decrease [3] 29.7% | tube area decrease [4] 13.9% | GLP1 secretion stimulation [5] 7.5% | viability decrease (inhibition) [8] 25.2%
active: inhibition of viability [6] 79.8% | viability decrease (inhibition) [7] 72.4%
0.1%: nuclear beta-catenin stimulation ([1]; stimulation, at 2 µM)

CC(C)NCCCC1(C(N)=O)c2ccccc2-c2ccccc21
inactive: nuclear beta-catenin stimulation ([1]; at 10 µM) 3.9% | insulin secretion stimulation [2] 0.2% | viability decrease [3] -48.2% | tube area decrease [4] 24.7% | GLP1 secretion stimulation [5] -2.8% | inhibition of viability [6] -11.9% | viability decrease (inhibition) [7] 1.7% | viability decrease (inhibition) [8] -17%
0.2%: nuclear beta-catenin stimulation ([1]; stimulation, at 2 µM)

CCCCCCCCCCCCCCCCCC(=O)OCC(O)CO (configuration not stated)
inactive: nuclear beta-catenin stimulation ([1]; at 10 µM) -0.4% | insulin secretion stimulation [2] 2.1% | viability decrease [3] 1% | tube area decrease [4] -4.1% | GLP1 secretion stimulation [5] -0.3% | inhibition of viability [6] 2.77% | viability decrease (inhibition) [7] -13.8% | viability decrease (inhibition) [8] -7.2%
1.7%: nuclear beta-catenin stimulation ([1]; stimulation, at 2 µM)

CC(=O)Oc1ccc(C(=C2CCCCC2)c2ccc(OC(C)=O)cc2)cc1
active: viability decrease [3] 109% | inhibition of viability [6] 112% | viability decrease (inhibition) [7] 130% | viability decrease (inhibition) [8] 102%
inactive: nuclear beta-catenin stimulation ([1]; at 10 µM) 0.2% | insulin secretion stimulation [2] -0.3% | tube area decrease [4] 4.9% | GLP1 secretion stimulation [5] 7.4%
1.4%: nuclear beta-catenin stimulation ([1]; stimulation, at 2 µM)

Cc1ncc(COP(=O)(O)O)c(C=O)c1O
inactive: nuclear beta-catenin stimulation ([1]; at 10 µM) -1.1% | insulin secretion stimulation [2] -0.8% | viability decrease [3] 9.5% | tube area decrease [4] -0.4% | GLP1 secretion stimulation [5] -1.1% | inhibition of viability [6] 4.63% | viability decrease (inhibition) [7] -1.4% | viability decrease (inhibition) [8] 3.4%
-0.2%: nuclear beta-catenin stimulation ([1]; stimulation, at 2 µM)

CCOC(=O)c1c(N)sc2c1CCN(Cc1ccccc1)C2
inactive: nuclear beta-catenin stimulation ([1]; at 10 µM) 0.4% | insulin secretion stimulation [2] -0.1% | viability decrease [3] 21.9% | tube area decrease [4] 33.8% | GLP1 secretion stimulation [5] 0.5% | inhibition of viability [6] 47.3%
0.3%: nuclear beta-catenin stimulation ([1]; stimulation, at 2 µM)
active: viability decrease (inhibition) [7] 84.1% | viability decrease (inhibition) [8] 31.8%

NS(=O)(=O)c1cc(C(=O)NN2C[C@H]3[C@H]4CCC(C4)[C@H]3C2)ccc1Cl
inactive: nuclear beta-catenin stimulation ([1]; at 10 µM) -1.3% | insulin secretion stimulation [2] -3.6% | viability decrease [3] -4.2% | tube area decrease [4] -14.3% | GLP1 secretion stimulation [5] -0.6% | inhibition of viability [6] 10.3% | viability decrease (inhibition) [7] -2.9% | viability decrease (inhibition) [8] -6.4%
2.2%: nuclear beta-catenin stimulation ([1]; stimulation, at 2 µM)

CC(CSC(=O)c1ccccc1)C(=O)N1C[C@@H](Sc2ccccc2)C[C@H]1C(=O)O (some centres not stated)
inactive: nuclear beta-catenin stimulation ([1]; at 10 µM) -1% | insulin secretion stimulation [2] 6.4% | viability decrease [3] -18.3% | tube area decrease [4] -27% | GLP1 secretion stimulation [5] -4% | inhibition of viability [6] 6.5% | viability decrease (inhibition) [7] 47.6% | viability decrease (inhibition) [8] 27.7%
-0.2%: nuclear beta-catenin stimulation ([1]; stimulation, at 2 µM)

CN1CCC[C@@H]1c1cccnc1
inactive: nuclear beta-catenin stimulation ([1]; at 10 µM) -0.7% | insulin secretion stimulation [2] 1.5% | viability decrease [3] -2.3% | tube area decrease [4] 12.5% | GLP1 secretion stimulation [5] 3.1% | inhibition of viability [6] -5.8% | viability decrease (inhibition) [7] 25.8% | viability decrease (inhibition) [8] -23.3%
1.5%: nuclear beta-catenin stimulation ([1]; stimulation, at 2 µM)
